The values below come from PubChem BioAssay.

Assay [1] is described as follows: viability loss in pontine glioma line – cell-based, SU-DIPG-XXV, MIPE5.0, CellTiter-Glo, qHTS, dose response (AID 1347065; cut-off not given, nearly all actives have AC50 up to about 26 µM;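 further: cells exposed to compound for 48 hours before ATP readout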). The conditions noted are these: CellTiter-Glo ATP luminescence.
A short description of assay [2]: growth inhibition of DIPG cells – cell-based, MIPE4.0 library, CellTiter-Glo luminescence, qHTS (AID 1347066; cut-off not given, nearly all actives have AC50 up to about 30 µM;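 further: cells exposed to compound for 48 hours before readout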). The following applies: SU-DIPG-VI viability, CellTiter-Glo ATP luminescence.
A short description of assay [3]: JHH-DIPG-1 glioma cell viability, MIPE5.0 library, CellTiter-Glo luminescence, qHTS (AID 1347067; cut-off not given, nearly all actives have AC50 up to about 26 µM;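 further: cells exposed to compound for 48 hours before readout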). The following applies: JHH-DIPG-1 glioma viability, CellTiter-Glo ATP luminescence.
Assay [4] is described as follows: growth inhibition of DIPG cells – cell-based, MIPE5.0 library, qHTS (AID 1347068; cut-off not given, nearly all actives have IC50 up to about 30 µM). The following applies: SU-DIPG-XXV viability.
Assay [5] is described as follows: blockers of cellular phospholipid synthesis – cell-based, LOPAC library, screen 4, primary screen (AID 1347384; call rule not given here). The following applies: animal cells, phospholipid biosynthesis inhibition screen; at 10 µM.
Assay [6] in a line: MELAS cybrid and Rieske KO viability enhancers – cell-based, MELAS cybrids, Rieske KO mouse fibroblasts, CellTiter-Glo, primary screen (AID 1508586;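 active means mean z-score across replicates of 1.96 or higher in either the MELAS or the Rieske mutant cell line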;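 further: z relative to plate mean and SD of compound and empty wells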). The following applies: low glucose.
Assay [7] in a line: compounds altering HSF1 focus formation in cells – imaging, Selleck Cancer Library (AID 1347162; in the data active means plate-normalised HSF1 focus index below about 0.46). The conditions noted are these: human cells, HSF1 nuclear foci imaging, at 10 µM; SSMD: measured here: HSF1 foci SSMD mean; cell count: measured here: cell number; plate-normalised HSF1 focus index: stronger effect = lower value.
Assay [8] is described as follows: drug combination growth inhibition, ovarian cancer – cell-based, oncology-focused library, rucaparib conditional, profiling panel (AID 1508598). The following applies: patient-derived ovarian cancer cells, CellTiter-Glo viability, 144 h, stronger effect = lower value.
Assay [9] can be described thus: viability loss with induced miR-34 in A549 – imaging, A549 dox-inducible miR-34, nuclei and caspase counts, primary screen (AID 1347080;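 active means compounds whose cell count with miR-34 switched on is under 0.7 times the count with it off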). The conditions noted are these: A549 miR-34 inducible, Hoechst nuclei count, 48 h.
Setting [10] is: MELAS cybrid survival, CellTiter-Glo 48 h, stronger effect = higher value.
Setting [11] is: Rieske KO mouse fibroblast survival, CellTiter-Glo 72 h.

“And” between values parts separate entries of the source, which are not always exact repeats. Identical values can stand only once. Inconclusive results are not listed. The source made the active and inactive calls.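 How the source made its calls, unless noted: active means normalized viability below 100% at a tested concentration; inactive means the rest.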

For `Cc1cc(C(C)(C)C)cc(C)c1CC1=NCCN1`, the call in assay [1], in assay [2], in assay [3], in [4] and in assay [5] was inactive. The z-score is 0.304 (inactive) and -0.439 (inactive) and 0.446 (inactive) in [6] (setting [10]); 0.616 and -0.336 and 0.511 in [6] (setting [11]).

On to `NC(CO)C(=O)NNCc1ccc(O)c(O)c1O` (configuration not stated), for which the result in assay [1], in [2], in assay [3], in assay [4] and in [5] was inactive. In addition, the z-score was -0.395 (inactive) and 0.597 (inactive) and -0.0244 (inactive) in assay [6] (setting [10]); 0.352 and -0.231 and -1.37 in [6] (setting [11]).

As to `N#Cc1ccc(C(c2ccc(C#N)cc2)n2cncn2)cc1`, the compound was classed as inactive in [1], in assay [2], in [3] and in assay [4]. In addition, the SSMD in assay [7] was found to be 2. The cell count in [7] was 6610. For the same compound, the plate-normalised HSF1 focus index in assay [7] is 1.1 (inactive). The z-score in assay [6] (setting [10]) was -0.0811 (inactive) and 0.894 (inactive) and -0.0703 (inactive); in assay [6] (setting [11]), -0.000166 and 0.656 and -0.338. In addition, the viability in [8] (at 0.000305 µM, OCI-C5x cells, with rucaparib 10 µM, 100% = cells with rucaparib alone) is 117% (inactive); in assay [8] (at 0.000305 µM, OCI-C5x cells, without rucaparib) it was 101% (inactive); in assay [8] (at 0.000305 µM, OCI-P5x cells, with rucaparib 20 µM, 100% = cells with rucaparib alone) it was 94% (active); in [8] (at 0.000305 µM, OCI-P5x cells, without rucaparib) it was 91% (active); in assay [8] (at 0.00122 µM, OCI-C5x cells, with rucaparib 10 µM, 100% = cells with rucaparib alone), 116% (inactive); in [8] (at 0.00122 µM, OCI-C5x cells, without rucaparib) it was 113% (inactive). Moreover, the viability was 104% (inactive) in [8] (at 0.00122 µM, OCI-P5x cells, with rucaparib 20 µM, 100% = cells with rucaparib alone); 94.3% (active) in [8] (at 0.00122 µM, OCI-P5x cells, without rucaparib); 114% (inactive) in assay [8] (at 0.00488 µM, OCI-C5x cells, with rucaparib 10 µM, 100% = cells with rucaparib alone); 107% (inactive) in assay [8] (at 0.00488 µM, OCI-C5x cells, without rucaparib); 104% (inactive) in assay [8] (at 0.00488 µM, OCI-P5x cells, with rucaparib 20 µM, 100% = cells with rucaparib alone); 97.8% (active) in [8] (at 0.00488 µM, OCI-P5x cells, without rucaparib). Also, the viability was 117% (inactive) in [8] (at 0.0195 µM, OCI-C5x cells, with rucaparib 10 µM, 100% = cells with rucaparib alone); 112% (inactive) in [8] (at 0.0195 µM, OCI-C5x cells, without rucaparib); 109% (inactive) in assay [8] (at 0.0195 µM, OCI-P5x cells, with rucaparib 20 µM, 100% = cells with rucaparib alone); 106% (inactive) in assay [8] (at 0.0195 µM, OCI-P5x cells, without rucaparib); 123% (inactive) in [8] (at 0.0781 µM, OCI-C5x cells, with rucaparib 10 µM, 100% = cells with rucaparib alone); 102% (inactive) in [8] (at 0.0781 µM, OCI-C5x cells, without rucaparib). Further, the viability was 106% (inactive) in [8] (at 0.0781 µM, OCI-P5x cells, with rucaparib 20 µM, 100% = cells with rucaparib alone); 105% (inactive) in assay [8] (at 0.0781 µM, OCI-P5x cells, without rucaparib); 117% (inactive) in assay [8] (at 0.313 µM, OCI-C5x cells, with rucaparib 10 µM, 100% = cells with rucaparib alone); 106% (inactive) in assay [8] (at 0.313 µM, OCI-C5x cells, without rucaparib); 104% (inactive) in assay [8] (at 0.313 µM, OCI-P5x cells, with rucaparib 20 µM, 100% = cells with rucaparib alone); 108% (inactive) in [8] (at 0.313 µM, OCI-P5x cells, without rucaparib). Moreover, the viability in assay [8] (at 1.25 µM, OCI-C5x cells, with rucaparib 10 µM, 100% = cells with rucaparib alone) is 107% (inactive); in [8] (at 1.25 µM, OCI-C5x cells, without rucaparib), 104% (inactive); in [8] (at 1.25 µM, OCI-P5x cells, with rucaparib 20 µM, 100% = cells with rucaparib alone), 108% (inactive); in assay [8] (at 1.25 µM, OCI-P5x cells, without rucaparib) it was 107% (inactive); in assay [8] (at 5 µM, OCI-C5x cells, with rucaparib 10 µM, 100% = cells with rucaparib alone), 113% (inactive); in assay [8] (at 5 µM, OCI-C5x cells, without rucaparib), 128% (inactive). The viability in assay [8] (at 5 µM, OCI-P5x cells, with rucaparib 20 µM, 100% = cells with rucaparib alone) was 112% (inactive); in assay [8] (at 5 µM, OCI-P5x cells, without rucaparib), 104% (inactive).

`O=C(O)CCNC(=O)c1ccc(N=Nc2ccc(O)c(C(=O)O)c2)cc1`: the compound was called inactive in [1], in assay [2], in assay [3] and in assay [4]. The fold change in assay [9] (stronger effect = lower value, cell number ratio, induced over uninduced) was 0.971 (inactive) and 0.94 (inactive) and 0.899 (inactive); in assay [9] (measured here: relative caspase fold change +Dox/-Dox) it was 0.807 and 0.806 and 1.14. The cell count in assay [9] (measured here: total cells with miR-34 induction, stronger effect = lower value) was 9210 and 7860 and 9290; in [9] (measured here: total cells without miR-34 induction), 9490 and 8360 and 10300. The z-score is -1.26 (inactive) in assay [6] (setting [10]) and -1.16 in assay [6] (setting [11]).

Regarding `CC(=O)Oc1ccccc1C(=O)O`, the compound was classed as inactive in assay [1], in assay [2], in assay [3], in [4] and in assay [5]. The z-score is -0.282 (inactive) and -0.31 (inactive) and 0.455 (inactive) in assay [6] (setting [10]); 0.817 and -0.843 and -0.759 in [6] (setting [11]).
